# This is a sample that favours compounds with a hit; in the whole collection about 6.6% have one here.
# BoNT F protease – blocks Botulinum neurotoxin F light chain protease; inhibition, % at 10 µM; 360,000 compounds, 0.22% hits; Multiplex microsphere protease cleavage assay, flow cytometry; in the data active = inhibition above about 35%, passing the limit was not always enough; inconclusive = no clear call, values can overlap the other calls; also: plate controls were buffer without enzyme for full effect and enzyme alone for no effect
# Mtb FBA inh – inhibitors of M. tuberculosis fructose-bisphosphate aldolase. P9WQA3. purified M. tuberculosis FBA, fluorescence read-out. inhibition, % at 1 µM. 360,000 compounds, 2.3% hits. AID 588726; in the data active = inhibition above about 27%;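 also: 0% = vehicle and 100% = reference inhibitor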
# GDH-TPI counter – inhibits GDH-TPI coupling enzymes, artifact for Mtb FBA screen | GDH-TPI coupled enzyme counterscreen, NADH absorbance | inhibition, % at 4.8 µM | 360,000 compounds, 1.2% hits; in the data active = inhibition above about 30%;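 also: 0% = DMSO wells and 100% = wells lacking the enzyme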
# Bead autofluor – flagged as autofluorescent in microsphere protease counterscreen. compound autofluorescence counterscreen, microsphere flow cytometry; hits give high values. 360,000 compounds, 3.1% hits. fluorescence intensity (no concentration beside the values). AID 624483; in the data active = fluorescence intensity above about 16000; inconclusive = no clear call, values can overlap the other calls
# Anthrax LF inh2 – inhibitors of Bacillus anthracis lethal factor protease; multiplex microsphere protease cleavage assay, LF; 360,000 compounds, 0.12% hits; inhibition, % at 10 µM; P15917; also: plate controls were buffer without enzyme for full effect and enzyme alone for no effect
# Target sequence (P15917 whole entry, looked up): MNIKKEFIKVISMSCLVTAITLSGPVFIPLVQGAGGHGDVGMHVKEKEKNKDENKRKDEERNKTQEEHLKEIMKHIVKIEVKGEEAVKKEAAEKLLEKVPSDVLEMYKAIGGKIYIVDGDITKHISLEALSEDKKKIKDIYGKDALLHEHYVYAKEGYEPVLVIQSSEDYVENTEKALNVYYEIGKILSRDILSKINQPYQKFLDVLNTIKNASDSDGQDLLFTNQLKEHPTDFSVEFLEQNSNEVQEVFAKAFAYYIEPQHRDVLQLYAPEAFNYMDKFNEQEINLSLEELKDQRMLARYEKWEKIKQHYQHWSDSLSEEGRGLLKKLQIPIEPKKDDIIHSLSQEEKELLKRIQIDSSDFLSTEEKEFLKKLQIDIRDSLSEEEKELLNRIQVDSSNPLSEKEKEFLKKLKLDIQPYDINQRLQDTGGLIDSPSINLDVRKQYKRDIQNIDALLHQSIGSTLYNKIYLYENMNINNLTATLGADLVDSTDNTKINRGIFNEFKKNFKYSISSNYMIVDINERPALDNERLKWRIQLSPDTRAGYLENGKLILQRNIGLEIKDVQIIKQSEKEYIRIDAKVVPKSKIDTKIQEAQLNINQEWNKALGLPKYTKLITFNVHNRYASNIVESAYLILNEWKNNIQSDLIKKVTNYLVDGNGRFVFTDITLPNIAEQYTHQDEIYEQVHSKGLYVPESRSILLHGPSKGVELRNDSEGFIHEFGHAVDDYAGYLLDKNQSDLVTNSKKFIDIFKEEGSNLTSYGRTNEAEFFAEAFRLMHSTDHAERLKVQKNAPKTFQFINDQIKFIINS
# BoNT A protease – blocks Botulinum neurotoxin A light chain protease; multiplex microsphere protease substrate cleavage, flow cytometry; inhibition, % at 10 µM; 360,000 compounds, 0.17% hits; AID 588499; also: plate controls were buffer without enzyme for full effect and enzyme alone for no effect
# * = called active by the depositor; i = inactive; u = inconclusive; x = not tested or not shown. Rule as the data show it, unless noted: active = inhibition above about 30%; inconclusive = no clear call, values can overlap the other calls; inactive = below that.
SMILES,BoNT F protease,Mtb FBA inh,GDH-TPI counter,Bead autofluor,Anthrax LF inh2,BoNT A protease
Cc1cccc(N2CCN(C(=O)c3cn(C)c(=O)c4c3c3ccccc3n4C)CC2)c1C,0.1,4.5,4.4,23203*,-3.1,0.0
COc1ccc(/C=C/C(=O)Nc2ccccc2)cc1OC,3.0,-2.7,8.2,4474,-3.1,0.2
O=C(COc1ccc2ccccc2c1)N1c2ccccc2Sc2ccccc21,-6.0,-2.4,-7.0,22677*,1.0,-7.3
CCCCC(=O)Nc1cccc(NC(=O)c2ccc(Br)cc2)c1,-3.9,0.2,7.5,24448*,-0.3,-1.6
COc1ccc2[nH]c(=O)c(CN(CC3CCCO3)C(=O)Nc3ccccc3OC)cc2c1 (stereo unspecified),0.8,8.9,15.1,2384,-4.6,-0.8
N#Cc1ccc(Oc2nc(C(N)=O)cc(-c3ccccc3)n2)cc1,-7.7,-8.6,-6.8,24851*,-1.5,-4.7
O=C(NCc1ccccc1)c1ccc(-c2ccc(F)cc2)o1,-2.5,20.8,3.0,21149*,-1.1,u
COc1cccc(-n2c(SCC(=O)Nc3sc4c(c3C(N)=O)CCC4)nc3ccccc3c2=O)c1,-1.8,0.1,19.4,16606*,-2.9,-0.7
Cc1ccc(/C=C2/SC(=S)N(c3ccc(S(=O)(=O)Nc4nccs4)cc3)C2=O)cc1,u,1.7,39.3*,2972,3.7,3.8
CCN(C(=O)Cn1ccc(C(F)(F)F)n1)c1c(N)n(Cc2ccccc2)c(=O)[nH]c1=O,-0.1,0.2,-6.5,3869,-2.3,-0.1
Cc1cc(S(=O)(=O)ON2C(=O)c3ccccc3C2=O)ccc1F,5.9,37.0*,7.6,5442,1.8,-0.3
CCn1c(=O)c2c(O)cc(=O)oc2c2ccccc21,-2.5,0.0,23.1,22829*,3.0,u
COc1ccc(OC)c(N=c2oc3c(OC)cccc3cc2C(=O)NCc2ccco2)c1,-6.1,3.8,7.0,16799*,-4.2,-0.5
CC(Oc1ccc(Br)cc1)C(=O)NCCCN1CCCC1=O (stereo unspecified),2.3,-2.2,-1.0,5391,1.8,-0.3
O=C(NCc1cccnc1)/C(=C/c1ccc(Cl)cc1)NC(=O)c1ccccc1,-1.8,-4.6,-9.0,5746,-3.4,-0.5
O=C(NC1CC1)C1CCN(C2CCN(C(=O)CC3=CCCCC3)CC2)CC1,1.2,0.7,0.6,4907,-1.2,0.1
O=C(c1cnc2sccn2c1=O)N1CCCc2ccccc21,-3.3,-0.3,31.7*,4395,-1.9,-0.4
CC(NC(=O)c1sc2ccccc2c1Cl)C1CCCO1 (stereo unspecified),5.4,2.2,2.1,2577,1.1,-0.3
COc1cc(Cl)c(C)cc1NC(=O)CCCN1C(=O)CCC1=O,-1.5,1.0,-7.6,19155*,-2.8,0.7
N#Cc1c(N)sc2c1CCN(CCc1ccccc1)C2,-141.1,17.2,22.8,5685,0.6,64.8*
NS(=O)(=O)c1cc(C(=O)N2CCc3ccccc32)c(Cl)cc1Cl,1.0,0.6,-5.1,18762*,-4.2,2.6
CCN(CC)c1ccc2nc3ccc(N)cc3[n+](-c3ccccc3)c2c1,-40.2,-6.3,9.3,3078,0.8,33.5*
C/C(CC(=O)Nc1ccc2c(c1)OCO2)=N\NC(=O)OC(C)(C)C,42.2*,2.2,-4.5,4752,-0.1,5.0
COc1ccccc1NC(=S)N(Cc1ccco1)Cc1cc2cc(C)ccc2[nH]c1=O,-7.7,2.7,6.5,2628,-1.2,-0.8
CCCCC(=O)Nc1ccc(C(=O)Nc2cccnc2)cc1,-5.0,1.3,19.5,16977*,1.6,-2.1
SMILES,BoNT F protease,Mtb FBA inh,GDH-TPI counter,Bead autofluor,Anthrax LF inh2,BoNT A protease
COCc1cc(C)n(CC(=O)Nc2ccc3c(c2)OCO3)c(=O)c1C#N,-1.8,-0.2,31.9*,5542,-0.1,0.0
O=S1(=O)C=C[C@@H](COCc2ccccc2)N1Cc1ccc(Br)cc1,-17.6,1.5,x,4532,-8.0,-1.3
CNC(=O)OCc1nc(SC2CCCCO2)n(C)c1COC(=O)NC (stereo unspecified),-9.2,0.3,x,4399,-2.6,0.1
Cc1cc2ccccc2c(=O)n1CC(=O)NCC(=O)N1CCN(c2ccccc2F)CC1,11.1,2.3,12.1,6717,8.3,4.3
O=C(CN1CCC(C(=O)c2cccc(Cl)c2)CC1)Nc1ccc(C(=O)O)cc1,-5.0,-3.2,3.2,3608,-2.8,0.5
O=C1CCOc2cc(OCc3ccccc3)ccc21,-5.8,3.1,-2.6,21171*,1.1,-4.0
Cc1cc(C)cc(NC(=O)[C@@H](NC(=O)c2ccco2)C(C)C)c1,2.4,2.7,6.0,4021,2.5,3.5
CCOC(=O)N1CCC(NC(=O)c2cc(S(=O)(=O)N3CCC4(CC3)OCCO4)ccc2F)CC1,-2.9,4.2,2.4,11134,-1.4,0.3
O=C(Nc1ccccc1N1CCOCC1)C1CCCO1 (stereo unspecified),-6.9,-0.1,-12.7,3643,-2.3,-0.4
O=P(O)(O)c1cc(-c2ccccc2)oc1-c1ccccc1,-1.2,163.7*,37.4*,5201,2.3,-0.4
CCOC(=O)c1sc(NC(=O)Nc2ccc(Cl)cc2)cc1C,-14.7,4.1,12.8,4698,-4.8,-0.2
O=C(CSc1nc2ccccc2o1)N/N=C/c1ccccc1,-5.5,0.3,-4.9,2376,-3.1,-0.3
CCOC(=O)c1ccc(NC(=O)Nc2ccc3c(c2)OCCO3)cc1,0.8,0.4,-1.7,9020,-8.9,0.2
COc1ccc(C(=O)N2CCN(c3ccc(NC(=O)Cc4ccccc4)cc3)CC2)cc1,-4.8,0.1,-0.3,5722,-3.9,-1.0
O=C(NCc1ccccc1)c1ccc(-c2cn[nH]c2)c2ccoc12,-0.4,31.6*,9.7,3750,3.0,-0.6
CC1Cc2ccccc2N1CC(=O)NC(=O)NC1CCCC1 (stereo unspecified),-1.5,0.8,0.0,3291,-1.5,0.2
CC(=O)/C(N=Nc1nc2c([nH]1)c(=O)n(C)c(=O)n2C)=C(\C)O,u,-1.0,2.6,4678,-5.2,u
COc1cccc(CN2CCN(C(=O)c3cccc(OC)c3)CC2)c1,2.9,1.6,2.6,3553,18.5,-0.5
O=C(c1cccs1)N1CCN(C2CCCCC2)CC1,3.8,-0.5,1.0,20556*,-3.6,u
COc1ccccc1NC(=O)Nc1nnc(CC(=O)Nc2ccccc2C)s1,-3.2,1.6,-3.5,4379,4.3,-0.3
Cc1cc(=O)[nH]c(SCC(=O)NC2CCCCCC2)n1,-1.4,0.1,3.0,2951,-2.2,0.2
COc1ccc(/C=N/Nc2nc3ccccc3c(=O)n2-c2ccccc2)cc1OC,-1.9,-2.7,60.3*,6852,-4.1,-0.9
CC(=O)C1C2c3ccccc3OC1(C)N=c1s/c(=C/c3cn(C)nc3C)c(=O)n12 (stereo unspecified),0.1,0.9,35.6*,u,10.2,-0.2
CCCOc1ccc(NCC(=O)Nc2ccc(C)cc2C)cc1,i,4.9,0.3,u,u,-185.7
CC[C@]12c3[nH]c4ccc(OC)cc4c3CCN1C(=O)C(CC(=O)NCCCn1ccnc1)C[C@@H]2C(=O)N1CCN(C(=O)c2ccco2)CC1 (stereo partly specified),-10.0,1.3,3.8,3962,-5.9,-0.3

# Source: PubChem BioAssay
